Source: PubChem
The list is not random: actives were taken first. Their share in the collection is about 1.1%.
MBNL1-CUG inh: qHTS Assay for Inhibitors of MBNL1-poly(CUG) RNA binding | Muscleblind-like protein 1 (Homo sapiens), Q9NR56 | Potency, µM (doses to about 57.5 µM), for the others: at the highest dose activity change, negative = inhibition, actives largely listed as inhibitors | actives 0.036% (n = 280,000) | TR-FRET MBNL1-His/biotin-(CUG)12 binding, 665/545 ratio; active means well fitted inhibition curve with a large enough effect in the signal ratio, with a control signal flat, not every such curve was filed as active; inconclusive means small, poorly fitted or top-dose-only effect, or effect the other way, or a change in a side signal; inactive means no such curve, though single readings can be large or run the other way; the % refers to the signal ratio; further: potency means the concentration at half of the fitted maximal effect; on the % scale 0 is the no-effect control and ±100 the full control effect
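TR-FRET between His-tagged MBNL1 and biotin-(CUG)12 RNA, detected with Tb anti-His antibody (0.055 ng/ul) and streptavidin-XL665 (5 nM), 60 min at room temperature. Compounds titrated 92 nM to 58 uM; 665/545 nm ratio normalized to buffer and complex controls.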
NPSR antag: qHTS Assay for Antagonists of the Neuropeptide S Receptor: cAMP Signal Transduction; Q6W5P4; CHO-NPSR cells, cAMP TR-FRET, antagonist mode; Potency, µM (series often up to 38.3 µM), for inactives: top-dose activity change, negative = inhibition, most hits filed as inhibitors; actives 1% (n = 220,000); AID 1461, 2008; further: potency means the concentration at half of the fitted maximal effect; on the % scale 0 is the no-effect control and ±100 the full control effect; nearly all actives have a fitted effect of over 50% in size
Target sequence (Q6W5P4 whole entry, looked up): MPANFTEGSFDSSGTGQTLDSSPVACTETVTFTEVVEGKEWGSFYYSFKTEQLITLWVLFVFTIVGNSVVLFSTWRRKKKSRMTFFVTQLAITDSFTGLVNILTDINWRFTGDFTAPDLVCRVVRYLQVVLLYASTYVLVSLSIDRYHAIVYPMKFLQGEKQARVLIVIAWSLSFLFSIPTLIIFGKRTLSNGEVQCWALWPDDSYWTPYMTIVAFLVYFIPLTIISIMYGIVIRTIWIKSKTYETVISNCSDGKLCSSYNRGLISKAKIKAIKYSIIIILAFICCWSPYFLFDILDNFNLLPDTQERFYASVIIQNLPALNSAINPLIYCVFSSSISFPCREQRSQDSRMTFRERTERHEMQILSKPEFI
LMNA splice mod: qHTS Assay for Modulators of Lamin A Splicing; HeLa LMNA splicing GFP/RFP minigene ratio, 48 h; Potency, µM (titrated, usually from 46.1 µM), for the others: at the top dose ratio change, negative = inhibition, usual class: inhibitors; actives 0.01% (n = 200,000); active means well fitted inhibition curve with a large enough effect in the signal ratio, with a control signal flat, not every such curve was filed as active; inconclusive means small, poorly fitted or top-dose-only effect, or effect the other way, or a change in a side signal; the % refers to the signal ratio; further: potency means the concentration at half of the fitted maximal effect; on the % scale 0 is the no-effect control and ±100 the full control effect
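S3 HeLa stable clones carrying a lamin A-EGFP splicing minigene plus DsRed2 were seeded at 600 cells/well in Opti-MEM with 2% FBS, pin-dosed and incubated 48 h at 37°C. Acumen cytometry (488 nm) gave the GFP/RFP total-intensity ratio.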
HTT aggregate: qHTS Multiplex Assay to Identify Dual Action Probes in a Cell Model of Huntington: Aggregate Formation (GFP) | Potency, µM (top dose mostly 46.1 µM), for inactives: at the highest dose activity change, negative = inhibition, actives largely listed as inhibitors | AID 1688, 2009 | actives 1.1% (n = 220,000) | PC12 HttQ103-GFP aggregates, Acumen cytometry, 40 h; further: potency means the concentration at half of the fitted maximal effect; on the % scale 0 is the no-effect control and ±100 the full control effect; nearly all actives have a fitted effect of over 60% in size
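Quantitative HTS on tebufenozide-induced (100 nM) PC12 cells stably expressing polyQ103 Huntingtin exon 1–GFP. Reduction of bright GFP aggregates, detected by laser scanning cytometry after lysis, identified actives across the titration.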
CBFb RUNX1 block: qHTS Assay for Compounds Blocking the Interaction Between CBF-beta and RUNX1 for the Treatment of Acute Myeloid Leukemia; AlphaScreen CBFb-His/RUNX1-biotin binding, biochemical; Potency, µM (doses to about 59.8 µM), for the others: top-dose activity, negative = inhibition, hits mostly inhibitors; 230,000 tested, under 10 active; AID 1477, 2009; further: % of control where 0% means no effect
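CBFb-His/RUNX1-biotin, 30 nM each, preincubated 20 min RT; compound 15 min RT; Ni + streptavidin beads 50 ng each, 90 min RT; AlphaScreen read.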
HTT ATP protect: qHTS Multiplex Assay to Identify Dual Action Probes in a Cell Model of Huntington: Cytoprotection (ATP). PC12 HTT-Q103 induced, cytoprotection, ATP luminescence, 40 h. Potency, µM (doses to about 56.4 µM), inactives show cytoprotection (ATP increase), actives largely listed as activators. actives 0.14% (n = 230,000); further: potency means the concentration at half of the fitted maximal effect; % of control where 0% means no effect; nearly all actives have a fitted effect of over 45% in size
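Huntington model: PC12 line, ecdysone-inducible HTTQ103 exon1–GFP, tebufenozide 100 nM. Test articles in a dose series. Endpoint luminescence from cellular ATP.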
Active calls of the source: *; ? = inconclusive; . = no result given; [ ] = remark or other dose. Unless noted, the call rests on the fitted dose curve; in most records, active means well fitted curve in the direction sought with a large enough effect; inconclusive means small, poorly fitted or top-dose-only effect, or another doubt; inactive means no such curve, though single readings can be large; an effect the other way counts as inactive or inconclusive.

SMILES | MBNL1-CUG inh | NPSR antag | LMNA splice mod | HTT aggregate | CBFb RUNX1 block | HTT ATP protect
COC(=O)N1C2=C(c3ccccc3[C@@H]1CC(=O)Nc1ccc3ccc4cccc5ccc1c3c45)[C@@H]1C(=O)N(c3ccccc3)C(=O)[C@@H]1[C@H](C)C2 | . | . | -6%[9.22 µM] | . | 3%[13.1 µM] | 6%[10 µM]
c1csc(Cc2nn3c(-c4ccncc4)nnc3s2)c1 | ? | -16%[46.1 µM] | -7% | 10µM* | -23% | -17%
CCN(c1cccc(C)c1)c1ncnc2nc[nH]c12 | 0% | -4%[46.1 µM] | -13% | 8.9µM* | 10% | 0%[10 µM]
COc1cccc2c1[C@@H]1CN(CCCCn3c(=O)[nH]c4c(sc5ncc(-c6ccccc6)nc54)c3=O)C[C@H]1CO2 | . | . | . | . | . | 7%[1.9 µM]
C[C@H]1Cc2c(-c3ccccc3)nc3c(c2CO1)CN(S(=O)(=O)c1ccc(C#N)cc1)CC3 | . | . | -9%[9.22 µM] | . | 4%[13.1 µM] | -26%[10 µM]
COc1ccc(NS(=O)(=O)c2cccs2)cn1 | -1% | 7% | . | 2% | 14% | .
Cc1cc(C)c(S(=O)(=O)/N=C2/C=C(SCC(=O)O)C(=O)c3ccccc32)cc1C | ? | 4% | . | 13µM* | ? | -159%
O=C(Cc1ccc(Cl)cc1)c1c[nH]c(C(=O)NCc2cccnc2)c1 | 5% | -16% | -2%[46 µM] | 18µM* | -20% | -17%[10 µM]
CCn1c(=O)c2c(cnn2C)c2ccccc21 | 4% | -9%[46.1 µM] | ? | 8.9µM* | 1% | 0%
Cc1ccc(S(=O)(=O)NC(C)(C)CSc2nncn2N)cc1 | 5% | 3%[46.1 µM] | -3% | 2.8µM* | 3% | ?
CCCCC/C=C\C/C=C\C[C@H](O)/C=C/C=C\CCCC(=O)O | . | . | . | . | -8% | 10%
CCCC(=O)O[C@]1(C(=O)COC(C)=O)CC[C@H]2[C@@H]3C[C@H](F)C4=CC(=O)C=C[C@]4(C)[C@@]3(F)[C@@H](O)C[C@@]21C | -10% | 2.5µM* | ? | -6% | 5% | .
CCN(C(=O)c1ccc(C(C)(C)C)cc1)c1nnc(Cn2nnc3ccccc32)s1 | -12% | ? | ? | 6.3µM* | 1% | 16%[10 µM]
Cn1c(C[C@@H](O)c2nc3ccccc3n2C)nc2ccccc21 | . | . | . | . | . | -8%[10 µM]
N[C@H](C(=O)O)[C@H]1C[C@H]1C(=O)O | . | . | . | . | 19% | -51%
Cc1cc(C)c(S(=O)(=O)Nc2cc(SCC(=O)O)c(O)c3ccccc23)cc1C | ? | -19% | ? | -6% | -10% | -18%[10 µM]
Cc1onc(-c2ccccc2Cl)c1C(=O)Nc1sc2c(c1C#N)CCC2 | 7% | -8%[46.1 µM] | -18% | 11µM* | 5% | 14%[10 µM]
CC1=C(C(=O)OCc2ccc3c(c2)OCO3)C(c2ccc(O)c([N+](=O)[O-])c2)NC(=O)N1 (configuration not stated) | 5% | -24% | . | 7.1µM* | 3% | .
COc1ccccc1-c1nnc2sc(C3CCCCC3)nn12 | 0% | -6%[7.67 µM] | ? | -15% | 12% | -5%
CCCOc1ccc(C(=O)NNC(=S)NC(=O)c2cc(-c3ccccc3)nc3ccccc23)cc1 | 6% | -1%[46.1 µM] | ? | 7.1µM* | -1% | 16%
C=C1C[C@@]23C[C@]1(O)CC[C@@H]2[C@]12C=C[C@@H](O)[C@@](C)(C(=O)O1)[C@@H]2[C@@H]3C(=O)O | . | . | . | . | . | 10%
CCCOc1cccc(NC(=O)c2c(-c3ccccc3)noc2C)c1 | 5% | -23%[46.1 µM] | ? | 6.3µM* | -2% | 3%
